# Assay results reported in PubChem BioAssay (EPA / NIEHS).
# Values joined by “and” are separate entries in the source; they are usually repeats but may differ in a detail not shown here. Equal entries are not always repeated. Inconclusive results are not listed. The source holds several records for some structures; these can differ, active in one and inactive in another. Active and inactive are the calls of the source. How the source made its calls, unless noted: active means hit-call score of the fitted dose curve at least 0.9, where 1 is the maximum; inconclusive means response in the unintended direction; inactive means score below 0.9.
# Columns and labels:
# [1] = biological target: Peroxisome proliferator-activated receptor gamma (Homo sapiens) (UniProt P37231); test: ATG_hPPARg_XSP2: Attagene TRANS-FACTORIAL Multi-Species (XSP2) HepG2 Assay for human Peroxisome Proliferator-activated Receptor gamma (PPARg) (AID 2283829);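 further: actives raise reporter mRNA above DMSO so AC50 reflects PPARg activation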
# Summary of the method: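 After transfecting HepG2 with GAL4-UAS reporter constructs, cells are dosed for 24 h; total RNA is reverse-transcribed, PCR-amplified, FAM-labeled, HpaI-digested and resolved by capillary electrophoresis. Activity is measured as mRNA induction relative to DMSO.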
# [2] = biological target: mouse Peroxisome Proliferator-activated Receptor gamma (PPARg), Pparg (gene 19016) (UniProt P37238); test: ATG_mPPARg_XSP2: Attagene TRANS-FACTORIAL Multi-Species (XSP2) HepG2 Assay for mouse Peroxisome Proliferator-activated Receptor gamma (PPARg) (AID 2283830);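 further: hits are gains in reporter mRNA above DMSO so AC50 marks activation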
# Method: ATG_XSP2_multi-species_TRANS is a cell-based, multiplexed assay created by modifying the existing Attagene TRANS-FACTORIAL system to include a panel of nuclear receptors from some or all the following species: human (Homo sapiens), mouse (Mus musculus), frog (Xenopus laevis), zebrafish (Danio rerio), chicken (Gallus gallus), and turtle (Chrysemys picta). The […] format uses HepG2, a human liver cell line, with measurements taken at 24 hours after chemical dosing in a 24-well plate. Xsp2 included 3 nM 6-alpha-fluorotestosterone and 1.5 nM norgestrel to stimulate the androgen receptor.ATG_mPPARg_XSP2 is one of 29 assay components measured or calculated from the ATG_XSP2_multi-species_TRANS assay. It is designed to make measurements of mRNA induction, a form of inducible reporter, as detected with fluorescence intensity signals by Reverse transcription polymerase chain reaction (RT-PCR) and Capillary electrophoresis technology.The assay endpoint ATG_mPPARg_XSP2 was analyzed in the positive analysis fitting direction relative to DMSO as the negative control and baseline of activity. Using a type of inducible reporter, measures of mRNA for gain-of-signal activity can be used to understand the reporter gene at the transcription factor-level as they relate to the gene PPARg. Furthermore, this assay endpoint can be referred to as a primary readout, because this assay has produced multiple assay endpoints where this one serves a reporter gene function. To generalize the intended target to other relatable targets, this assay endpoint is annotated to the nuclear receptor intended target family, where the subfamily is non-steroidal.
# Human liver HepG2 cells are transiently transfected with multiple reporter transcription units (MRTUs) in 6-well plates using FuGene 6 reagent (Roche; 3 ml FuGene/1 mg DNA). The MRTU constructs are regulated by a cis-regulating element (promoter). […] A major difference between the CIS and TRANS system is that in CIS activities of endogenous TFs are measured, whereas the TRANS assay evaluates changes in activities of exogenous, chimeric NR-Gal4 proteins. […] At the end of 24 hour incubation, total RNA was isolated using TriZol reagent (Invitrogen). The isolated RNA is then reverse-transcribed using oligo(dT) primer and Mo-MLV reverse transcriptase (Invitrogen) with DNAse I (Ambion) treatment for 30 min. The one-tenth of the produced cDNA was amplified by PCR using Taq DNA polymerase (Invitrogen) and two reporter sequence-specific primers. The PCR products were fluorescently labeled by primer extension with 6-arboxyfluorescein (6-FAM) 5'-labeled reporter sequence-specific primer (2 min at 95 C, 20 s at 68 C and 10 min at 72 C) and these products were digested with 5U of HpaI (New England Biolabs) for 2h at 37 C. The fragments were purified using Qiaquick PCR columns (Qiagen), analyzed on an ABI 3130xL genetic analyzer (Applied Biosystems) with peak positions identified by using a set of X-rhodamine (ROX)-labeled MapMarker1000 molecular weight standards (BioVentures). The raw capillary electrophoresis data was processed using Attagraph software (Attagene).
# [3] = biological target: Nuclear receptor subfamily 1 group I member 2 (Mus musculus) (UniProt O54915); test: ATG_mPXR_XSP2: Attagene TRANS-FACTORIAL Multi-Species (XSP1) HepG2 Assay for mouse Pregnane X Receptor (PXR) (AID 2283831)
# Summary of the method: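 Reporter transcripts were quantified by RT-PCR, FAM primer extension, HpaI digestion and capillary electrophoresis after 24 h of chemical exposure in transiently transfected HepG2 cells carrying chimeric receptor-GAL4 constructs; DMSO served as baseline.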
# [4] = biological target: zebrafish Thyroid Hormone Receptor alpha (TRa), thraa (gene 30670) (UniProt Q98867); test: ATG_zfTRa_XSP2: Attagene TRANS-FACTORIAL Multi-Species (XSP1) HepG2 Assay for zebrafish Thyroid Hormone Receptor alpha (TRa) (AID 2283832);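 further: actives raise zebrafish TRa-Gal4 reporter transcript above DMSO baseline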
# Summary of the method: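 Transient transfection of human HepG2 with GAL4-UAS reporter units, then 24 h chemical treatment. RNA isolated, reverse-transcribed, PCR-amplified, FAM-labelled, HpaI-digested and run on capillary electrophoresis. Gain-of-signal relative to DMSO.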
# [5] = system: zebrafish Peroxisome Proliferator-activated Receptor gamma (PPARg), gene 557037; test: ATG_zfPPARg_XSP2: Attagene TRANS-FACTORIAL Multi-Species (XSP2) HepG2 Assay for zebrafish Peroxisome Proliferator-activated Receptor gamma (PPARg) (AID 2283833);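 further: actives increase reporter signal over DMSO so AC50 reflects activation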
# Summary of the method: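 Multi-species TRANS format in HepG2, 24 h dosing; medium also contained 3 nM 6-alpha-fluorotestosterone and 1.5 nM norgestrel to stimulate androgen receptor. Zebrafish PPARg-GAL4 induced reporter mRNA was measured by RT-PCR/capillary electrophoresis.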
# [6] = system: turtle Thyroid Hormone Receptor, alpha (TRa), gene 101949057; test: ATG_trTRa_XSP2: Attagene TRANS-FACTORIAL Multi-Species (XSP1) HepG2 Assay for turtle Thyroid Hormone Receptor, alpha (TRa) (AID 2283834);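 further: hits raise reporter mRNA over the DMSO baseline so AC50 marks activators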
# Summary of the method: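 Transfection of HepG2 with multiple reporter transcription units, then chemical dosing for 24 h. Total RNA was reverse-transcribed, reporter sequences PCR-amplified and FAM-labelled, then sized by capillary electrophoresis. DMSO served as baseline.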
# [7] = ATG_M_61_XSP2: Attagene TRANS-FACTORIAL Multi-Species (XSP2) HepG2 Assay for M61 Transcription Factor (Internal Marker) (AID 2283835; active means hit-call score of the fitted dose curve at least 0.9, where 1 is the maximum; inactive means score below 0.9;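 further: reporter mRNA of an internal background marker read by RT-PCR and capillary electrophoresis; active means a rise in signal above the DMSO baseline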)
# Summary of the method: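 HepG2 cells transiently transfected with multiple GAL4-UAS reporter units; 3 nM 6-alpha-fluorotestosterone and 1.5 nM norgestrel present to stimulate androgen receptor. After 24 h compound exposure, reporter mRNA measured by RT-PCR and capillary electrophoresis fluorescence, gain-of-signal versus DMSO baseline.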
# [8] = biological target: zebrafish Thyroid Hormone Receptor beta (TRb), thrb (gene 30607) (UniProt Q9PVE4); test: ATG_zfTRb_XSP2: Attagene TRANS-FACTORIAL Multi-Species (XSP1) HepG2 Assay for zebrafish Thyroid Hormone Receptor beta (TRb) (AID 2283836)
# Summary of the method: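 Human liver HepG2, transient MRTU transfection (NR-Gal4 chimeras, GAL4-UAS reporters); 24 h compound exposure; total RNA → oligo(dT) RT → PCR → 6-FAM label → HpaI cut → CE fluorescence. DMSO = negative control/baseline.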
# [9] = ATG_XTT_Cytotoxicity_XSP2: Cytotoxicity Assessment in the Attagene TRANS-FACTORIAL Multi-Species (XSP2) HepG2 Assay (AID 2283837)
# Summary of the method: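 HepG2 cells, transiently transfected with multiple reporter constructs, exposed to chemical for 24 h. Cell number assessed with XTT fluorescence read-out; loss of signal fitted relative to DMSO.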
# [10] = biological target: human Thyroid hormone Receptor alpha (TRa), THRA (gene 7067) (UniProt P10827); test: ATG_hTRa_XSP2: Attagene TRANS-FACTORIAL Multi-Species (XSP2) HepG2 Assay for human Thyroid hormone Receptor alpha (TRa) (AID 2283838)
# Summary of the method: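 HepG2 cells were transiently transfected with GAL4-UAS reporter units for chimeric human TRa-Gal4 and dosed for 24 hours, with 3 nM 6-alpha-fluorotestosterone and 1.5 nM norgestrel present. Reporter mRNA was quantified by RT-PCR, FAM labelling and capillary electrophoresis, with gain of signal fitted versus DMSO.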
# Nuclear receptor subfamily 1 group I member 2 (Mus musculus), sequence (O54915 whole entry, looked up, the tested form may be a part): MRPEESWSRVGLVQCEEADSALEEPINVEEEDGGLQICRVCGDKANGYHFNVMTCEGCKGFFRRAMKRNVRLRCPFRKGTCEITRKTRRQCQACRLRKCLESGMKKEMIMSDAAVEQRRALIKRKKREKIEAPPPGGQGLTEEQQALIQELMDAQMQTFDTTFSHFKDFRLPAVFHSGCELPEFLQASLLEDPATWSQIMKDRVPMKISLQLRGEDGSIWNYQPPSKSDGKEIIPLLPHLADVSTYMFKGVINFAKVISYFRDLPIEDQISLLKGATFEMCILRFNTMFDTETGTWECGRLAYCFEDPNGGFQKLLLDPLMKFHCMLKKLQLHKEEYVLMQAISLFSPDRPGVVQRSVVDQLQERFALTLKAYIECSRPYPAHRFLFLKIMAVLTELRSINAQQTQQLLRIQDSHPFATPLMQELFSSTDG
# zebrafish Thyroid Hormone Receptor beta (TRb), thrb (gene 30607), sequence (Q9PVE4 whole entry, looked up, the tested form may be a part): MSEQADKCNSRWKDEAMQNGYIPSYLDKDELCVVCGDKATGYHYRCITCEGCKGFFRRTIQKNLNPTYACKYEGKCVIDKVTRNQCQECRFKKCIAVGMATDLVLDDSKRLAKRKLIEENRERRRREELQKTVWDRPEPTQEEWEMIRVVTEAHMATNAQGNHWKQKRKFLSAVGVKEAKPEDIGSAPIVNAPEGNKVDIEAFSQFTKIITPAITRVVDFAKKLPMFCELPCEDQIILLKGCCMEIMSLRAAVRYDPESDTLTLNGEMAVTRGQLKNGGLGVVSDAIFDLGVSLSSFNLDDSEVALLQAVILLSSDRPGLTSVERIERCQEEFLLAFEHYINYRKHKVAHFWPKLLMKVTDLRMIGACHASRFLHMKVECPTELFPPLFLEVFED
# human Thyroid hormone Receptor alpha (TRa), THRA (gene 7067), sequence (P10827 whole entry, looked up, the tested form may be a part): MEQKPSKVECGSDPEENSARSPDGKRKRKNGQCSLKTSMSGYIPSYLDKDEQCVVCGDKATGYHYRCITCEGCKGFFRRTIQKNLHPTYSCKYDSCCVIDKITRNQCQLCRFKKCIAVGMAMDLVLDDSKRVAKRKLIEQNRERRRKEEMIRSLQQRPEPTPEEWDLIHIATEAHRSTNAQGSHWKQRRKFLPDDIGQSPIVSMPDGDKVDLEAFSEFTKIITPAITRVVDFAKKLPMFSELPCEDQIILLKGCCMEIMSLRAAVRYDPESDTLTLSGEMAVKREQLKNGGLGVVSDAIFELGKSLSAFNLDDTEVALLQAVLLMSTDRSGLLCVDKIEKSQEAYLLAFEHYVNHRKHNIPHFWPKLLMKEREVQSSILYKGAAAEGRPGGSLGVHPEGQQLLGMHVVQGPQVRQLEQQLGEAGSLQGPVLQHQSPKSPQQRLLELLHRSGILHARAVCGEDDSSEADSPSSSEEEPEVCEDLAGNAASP
# mouse Peroxisome Proliferator-activated Receptor gamma (PPARg), Pparg (gene 19016), sequence (P37238 whole entry, looked up): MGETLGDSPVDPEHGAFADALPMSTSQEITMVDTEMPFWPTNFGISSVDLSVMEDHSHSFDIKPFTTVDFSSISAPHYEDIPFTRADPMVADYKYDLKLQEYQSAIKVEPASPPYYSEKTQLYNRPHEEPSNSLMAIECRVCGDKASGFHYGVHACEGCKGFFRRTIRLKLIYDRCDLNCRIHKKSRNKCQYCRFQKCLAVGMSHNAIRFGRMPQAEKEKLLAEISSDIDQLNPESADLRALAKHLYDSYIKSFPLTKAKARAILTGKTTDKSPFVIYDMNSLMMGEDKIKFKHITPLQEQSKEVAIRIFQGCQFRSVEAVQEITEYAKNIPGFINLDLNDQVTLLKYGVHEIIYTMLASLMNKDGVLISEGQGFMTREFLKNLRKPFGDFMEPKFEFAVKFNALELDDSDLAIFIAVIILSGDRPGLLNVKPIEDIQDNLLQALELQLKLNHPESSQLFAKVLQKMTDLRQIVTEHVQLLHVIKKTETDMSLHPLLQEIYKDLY
# Peroxisome proliferator-activated receptor gamma (Homo sapiens), sequence (P37231 whole entry, looked up, the tested form may be a part): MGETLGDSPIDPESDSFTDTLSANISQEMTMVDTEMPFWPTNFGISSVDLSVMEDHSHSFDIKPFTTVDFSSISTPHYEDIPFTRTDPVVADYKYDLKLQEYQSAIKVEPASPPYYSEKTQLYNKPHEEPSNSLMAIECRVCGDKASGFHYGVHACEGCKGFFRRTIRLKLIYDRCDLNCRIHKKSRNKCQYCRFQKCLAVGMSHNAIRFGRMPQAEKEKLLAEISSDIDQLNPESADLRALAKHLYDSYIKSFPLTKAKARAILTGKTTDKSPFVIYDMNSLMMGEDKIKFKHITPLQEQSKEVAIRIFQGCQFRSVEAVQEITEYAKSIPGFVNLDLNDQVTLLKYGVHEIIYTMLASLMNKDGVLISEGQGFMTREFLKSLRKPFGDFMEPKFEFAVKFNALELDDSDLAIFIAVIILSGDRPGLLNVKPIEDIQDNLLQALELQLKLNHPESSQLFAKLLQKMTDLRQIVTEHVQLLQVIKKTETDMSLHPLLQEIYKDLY
# zebrafish Thyroid Hormone Receptor alpha (TRa), thraa (gene 30670), sequence (Q98867 whole entry, looked up, the tested form may be a part): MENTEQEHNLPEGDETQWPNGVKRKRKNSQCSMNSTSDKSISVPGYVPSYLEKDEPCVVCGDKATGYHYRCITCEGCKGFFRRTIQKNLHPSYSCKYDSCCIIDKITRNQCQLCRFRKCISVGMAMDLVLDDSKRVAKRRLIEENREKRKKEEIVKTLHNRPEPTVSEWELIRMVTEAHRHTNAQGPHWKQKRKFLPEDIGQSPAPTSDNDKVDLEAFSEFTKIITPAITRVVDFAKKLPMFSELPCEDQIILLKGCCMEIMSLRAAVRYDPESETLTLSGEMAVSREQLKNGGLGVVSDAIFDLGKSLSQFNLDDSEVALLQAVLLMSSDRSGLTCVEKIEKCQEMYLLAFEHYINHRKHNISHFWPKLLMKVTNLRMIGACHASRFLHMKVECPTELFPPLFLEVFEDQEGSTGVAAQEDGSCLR
Structure (SMILES),AC50 [1],outcome [1],AC50 [2],outcome [2],AC50 [3],outcome [3],outcome [4],outcome [5],outcome [6],outcome [7],outcome [8],outcome [9],outcome [10]
C=CCOC(=O)c1ccccc1C(=O)OCC=C,43.7 µM (active),inactive,44.1 µM (active),inactive,27.5 µM (active),inactive,inactive,inactive,inactive,inactive,inactive,inactive,inactive
CCCc1cc(=O)[nH]c(=S)[nH]1,–,inactive,–,inactive,–,inactive,–,inactive,inactive,–,inactive,–,inactive
CC(=O)C(C)=CC1C(C)=CCCC1(C)C (stereo not given),64.4 µM (active),inactive,146 µM (active) and 25.2 µM (active),–,8.16 µM (active) and 12.9 µM (active),–,–,inactive,inactive,inactive,inactive,inactive,–
CC(C)(C)c1cc(O)c(C(C)(C)C)cc1O,42.7 µM (active),–,57.5 µM (active),–,–,–,inactive,inactive,–,inactive,inactive,–,–
